# Assay results as given in PubChem BioAssay (NCI).
# The panel holds about 83,000 compounds, 20% with a hit somewhere; the sample as a whole holds those more often.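 Single-dose data. Exposure time 48 hours. Values below 10 considered active.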 Values without a mark were called inactive. Active and inactive are the calls of the source.
# Legend:
# Experiment in all cases: NCI-60 one-dose screen, 48 h (100 = growth as untreated, 0 = no growth, -100 = all killed)
# Conditions in all cases: 10 µM unless noted
# [1] = system: HCT-15 colon
# [2] = system: HT29 colon
# [3] = system: SNB-75 CNS
# [4] = system: SNB-19 CNS
# [5] = system: U251 CNS
# [6] = system: PC-3 prostate
# [7] = system: SK-MEL-5 melanoma
# [8] = system: UACC-62 melanoma
# [9] = system: LOX IMVI melanoma
# [10] = system: SK-MEL-28 melanoma
Compound,growth [1],growth [2],growth [3],growth [4],growth [5],growth [6],growth [7],growth [8],growth [9],growth [10]
Cn1cc(-c2nc(-c3c[nH]c4ccncc34)cs2)c2cc(Br)ccc21,-85.4% (active),-81.9% (active),-97% (active),-76% (active),-84.1% (active),-86.4% (active),-47.9% (active),-86.7% (active),-90% (active),-91.3% (active)
COc1ccc(C(O)c2cc3c(N)c(C(=O)Nc4cccc(Cl)c4)sc3nc2C)cc1 (stereo not given),11.6%,8.32% (active),31.2%,28.3%,23.6%,27.3%,-16.9% (active),27.5%,30.7%,65.8%
COc1ccc(-c2cc(-c3ccc(OC)cc3)nc(NCCCNc3ccnc4cc(Cl)ccc34)n2)cc1,-77% (active),-59.6% (active),112%,93.3%,70.7%,61.5%,22.7%,91.8%,-95% (active),37.5%
N#Cc1c(N2CCOCC2)nc(=S)[nH]c1-c1ccccc1,86.6%,86.1%,15.1%,84.8%,78.5%,47%,63%,43.6%,80%,79.6%
C=CCOC(=O)C1=C(C)NC(=O)NC1c1c(Cl)n(C)c2ccccc12 (stereo not given),99.8%,110%,97.8%,94%,96.3%,89.2%,102%,90.3%,102%,99.6%
CCOC(=O)NN1CC(O)=C(c2nc(-c3ccc(Br)cc3)cs2)C1=N,115%,108%,101%,98.7%,113%,85.2%,103%,110%,106%,113%
CCCCCCOC(=O)CC1=C(C)/C(=C/c2[nH]c(-c3ccc[nH]3)cc2OC)N=C1C,-34.9% (active),1.26% (active),-5.75% (active),12.8%,-68.8% (active),-23% (active),-92.1% (active),-64.5% (active),-82% (active),-64.9% (active)
CCOC(=O)C1=C(c2ccccc2)N=c2s/c(=C/c3ccc(Br)cc3)c(=O)n2C1c1ccc(O)cc1 (stereo not given),82.3%,87.6%,68.7%,86.7%,81.1%,64.1%,91.9%,76.1%,91.7%,92.5%
CN(Cc1cnc2nc(N)nc(N)c2n1)c1c(Cl)cc(C(=O)NC(CCC(=O)O)C(=O)O)cc1Cl (stereo not given),28%,30.4%,63.9%,31.7%,33.4%,22.5%,21.3%,16.4%,13.8%,63.3%
CNC(=O)c1cc(Oc2ccc3nc(NC(=O)Nc4ccc(Cl)c(Cl)c4)sc3c2)ccn1,55%,36.4%,-38.3% (active),74.9%,24%,-24.7% (active),72.7%,75.8%,-91.9% (active),41.4%
CCOC(=O)c1c(-c2ccc(Cl)cc2)c(C#N)c2c(C#N)c(N)nn2c1N,47.2%,49.7%,79.8%,74.7%,66.4%,59.3%,52.3%,46.4%,65.8%,62.6%
CN(CCC#N)c1ccc(/C=C2\NC(=O)NC2=O)cc1,104%,82.4%,102%,102%,112%,94.8%,102%,91.1%,87.9%,109%
CCn1cc(CNc2ccc(C(=O)Nc3cc4cc(OC)c(OC)cc4c(C)n3)cc2)c(C)n1,23.1%,54.1%,77.1%,90%,71%,18.6%,1.46% (active),6.57% (active),23.9%,50.4%
O=C(CN1C(=O)NC2NC(=O)NC21)N/N=C/c1ccc(Cl)cc1Cl (stereo not given),104%,110%,82.8%,102%,112%,103%,99.5%,99%,103%,109%
O=C1CCC(C(=O)NN(c2ccccc2)c2ccccc2)N1 (stereo not given),103%,111%,89.2%,100%,103%,14.3%,106%,94.4%,95%,109%
CCN(CC)c1ccc(N2C(=O)/C(=C/c3cccs3)SC2=S)cc1,102%,101%,93.9%,94.6%,89.1%,64.1%,93.8%,80.8%,88.8%,97.6%
N#C/C(=C\c1ccc(Br)cc1)c1cc2ccccc2[nH]1,94%,109%,104%,94.5%,95.1%,84.7%,97.4%,87.8%,95.3%,103%
C#CC#CC#CC#CC#CC#CC#CC#CC[C@H]1OC[C@@H](COC(=O)O[C@@H](C(=O)O[C@H]2C[C@@]3(O)[C@@H](OC(=O)c4ccccc4)[C@@H]4[C@]5(OC(C)=O)CO[C@@H]5C[C@H](O)[C@@]4(C)C(=O)[C@H](OC(C)=O)C(=C2C)C3(C)C)[C@@H](NC(=O)c2ccccc2)c2ccccc2)O1,95.2%,7.9% (active),32.8%,55.8%,43.4%,45.7%,64.8%,50.9%,41.1%,62.8%
c1ccc2cc(Cn3c[n+](Cc4ccc5ccccc5c4)c4ccccc43)ccc2c1,53.6%,-80.6% (active),-7.06% (active),-20.1% (active),-90.3% (active),-19.4% (active),-98.1% (active),-70.1% (active),-93.9% (active),-28.9% (active)
COc1cc(-c2nc(NC(C)=O)sc2-c2ccnc(NCCNS(=O)(=O)c3ccccc3)n2)ccc1Cl,31.7%,3.97% (active),15.7%,53.9%,31.5%,16.3%,1.64% (active),23%,32.1%,35.6%
O=C1/C(=C/c2ccc(Br)cc2)COc2ccc(O)c(O)c21,0.349% (active),2.83% (active),20.4%,6.19% (active),-72.4% (active),-26.3% (active),29.8%,-14.2% (active),-91% (active),22%
CN(C)c1ccc(/C=C/C(=O)c2ccccc2)cc1,62.1%,62.5%,100%,90.4%,69.3%,71.6%,89.3%,93.1%,78.3%,96.8%
O=C(CSc1nnc2sc(Nc3cccc(Cl)c3)nn12)c1ccc(F)cc1,92.3%,90.5%,104%,95.5%,97.9%,85%,98.5%,82.7%,91.7%,104%
CN(C)Cc1ccc(C(=O)Nc2ccc3ncnc(Nc4ccc(Oc5cccc(F)c5)c(Cl)c4)c3c2)cc1,-45.3% (active),-35.4% (active),18.5%,-3.27% (active),-28.1% (active),3.54% (active),-82.6% (active),-20.1% (active),-96.2% (active),-89.1% (active)
COc1ccc(Cn2cc(C(=O)N=Nc3c(O)[nH]c4c(Cl)cccc34)nn2)cc1,107%,97%,82.1%,93.6%,102%,96.7%,101%,102%,93.7%,115%
CCn1cc(C2=C(c3cn(C)c4ncccc34)C(=O)NC2=O)c2cccnc21,67.6%,72.4%,-10.8% (active),87.7%,76.7%,66%,86.3%,70%,66.5%,90.7%
O=C(O)C1CN(c2cccc(Cl)c2)N(c2cccc(Cl)c2)C1=O (stereo not given),91.8%,96.2%,76.9%,82.8%,102%,94.6%,98%,88.5%,88.7%,93.1%
